# Among all 1,500 compounds or so, about 390 (26%) were called active. A selection follows. Entries with a potency or affinity are not part of this list. A number with no mark means an inactive call. How the calls were made is not given here.
# Biological target: Histone-lysine N-methyltransferase NSD2 (Homo sapiens) (UniProt O96028)
# Assay: blockers of NSD2 H4 peptide methylation – biochemical, AlphaScreen, cherry-picked samples, dose response (AID 1053173);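 further: 0% = neutral control wells and -100% = positive control wells on each plate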
# Conditions: 120 min; series mostly up to 10 µM; activity change, negative = inhibition: at the top concentration
# Histone-lysine N-methyltransferase NSD2 (Homo sapiens), sequence (O96028 whole entry, looked up): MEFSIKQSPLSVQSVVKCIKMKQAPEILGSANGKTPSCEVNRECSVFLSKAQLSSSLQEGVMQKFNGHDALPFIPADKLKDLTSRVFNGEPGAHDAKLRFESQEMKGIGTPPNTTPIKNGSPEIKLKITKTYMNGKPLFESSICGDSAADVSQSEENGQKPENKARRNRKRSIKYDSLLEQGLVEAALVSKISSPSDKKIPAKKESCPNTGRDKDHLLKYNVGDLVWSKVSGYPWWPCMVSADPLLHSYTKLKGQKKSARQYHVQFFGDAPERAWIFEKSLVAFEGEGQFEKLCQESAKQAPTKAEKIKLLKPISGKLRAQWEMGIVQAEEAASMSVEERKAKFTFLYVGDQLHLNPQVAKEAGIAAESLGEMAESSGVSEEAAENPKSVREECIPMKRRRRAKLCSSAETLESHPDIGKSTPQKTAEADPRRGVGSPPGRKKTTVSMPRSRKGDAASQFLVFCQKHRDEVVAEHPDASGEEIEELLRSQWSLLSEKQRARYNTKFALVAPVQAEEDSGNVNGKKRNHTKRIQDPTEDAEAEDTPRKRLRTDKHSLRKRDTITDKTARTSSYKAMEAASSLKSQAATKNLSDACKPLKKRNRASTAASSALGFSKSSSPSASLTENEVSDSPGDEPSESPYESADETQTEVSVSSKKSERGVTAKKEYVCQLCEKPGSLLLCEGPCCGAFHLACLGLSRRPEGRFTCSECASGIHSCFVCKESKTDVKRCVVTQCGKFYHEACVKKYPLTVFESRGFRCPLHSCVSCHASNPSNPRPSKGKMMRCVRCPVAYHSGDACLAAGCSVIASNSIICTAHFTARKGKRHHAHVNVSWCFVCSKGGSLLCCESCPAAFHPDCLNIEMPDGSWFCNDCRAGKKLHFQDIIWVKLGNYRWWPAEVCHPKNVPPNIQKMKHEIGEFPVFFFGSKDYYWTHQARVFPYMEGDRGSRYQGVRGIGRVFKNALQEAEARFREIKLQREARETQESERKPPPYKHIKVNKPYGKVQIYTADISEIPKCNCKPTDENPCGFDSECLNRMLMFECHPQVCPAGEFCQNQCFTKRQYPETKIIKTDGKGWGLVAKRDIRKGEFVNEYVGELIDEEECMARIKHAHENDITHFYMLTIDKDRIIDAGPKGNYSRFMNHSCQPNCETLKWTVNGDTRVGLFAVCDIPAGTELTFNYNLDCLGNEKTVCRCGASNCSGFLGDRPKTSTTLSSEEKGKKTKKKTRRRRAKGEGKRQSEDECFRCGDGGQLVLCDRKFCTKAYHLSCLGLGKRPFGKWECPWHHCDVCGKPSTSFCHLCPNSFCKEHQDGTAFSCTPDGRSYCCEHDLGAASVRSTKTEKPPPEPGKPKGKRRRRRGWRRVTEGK
row,SMILES,"activity change, negative = inhibition [%]"
1,CCC1CC(CSc2ncn[nH]2)OC1=O (stereo unspecified),0.746
2,COc1ccccc1CNC(=O)C(NC(=O)Nc1ccccc1)C(C)C (stereo unspecified),-3.7
3,CC(C)(C)/C=N/NC(=O)CNC(=O)c1ccc2c(c1)OCCO2,1.14
4,CS(=O)(=O)N(CC(=O)NCc1ccco1)c1ccc2c(c1)OCO2,-3.9
5,COc1cc(NC(=O)COC(=O)CNC(=O)c2ccc(C)cc2)c(C)cc1[N+](=O)[O-],-3.2
6,S=C(Nc1ccc2nsnc2c1)N1CCCC1,-6.84
7,Fc1ccc(NC(=S)Nc2ccc3nccnc3c2)cc1,2.33
8,Cc1ccc(NC(=S)Nc2cccc3cnccc23)cc1,-5.24
9,CCOc1ccc(NC(=S)N2CCC(NC(=O)C3CCCCC3)CC2)cc1,0.233
10,CCc1ccc(NC(=S)Nc2cccc3cnccc23)cc1,-1.42
11,COc1cc(/C=N/N2CCN(C3c4ccccc4-c4ccccc43)CC2)cc(OC)c1OC,-4.53
12,Cc1ccc(CSc2nc3c(c(=O)[nH]2)C(c2ccncc2)C2=C(CCCC2=O)N3)cc1 (stereo unspecified),-4.75
13,CC(=O)c1cccc(NC(=O)c2csc(-n3nc(C)cc3C(F)(F)F)n2)c1,3.13
14,CCCC(C(=O)NC(C)(C)C)N(CC1CCCO1)C(=O)CNS(=O)(=O)c1ccc(F)cc1 (stereo unspecified),-3.4
15,CC(=O)Nc1ccc(SCCC2CCCCN2C)cc1 (stereo unspecified),-0.85
16,CCOc1ccc(-n2cnc3sc4c(c3c2=O)CCCC4)cc1,0.365
17,C[N+](C)(C)CCC(=O)N1C/C(=C/c2ccccc2)C(=O)/C(=C\c2ccccc2)C1,-3.58
18,O=C(CN1C(=O)c2ccc([N+](=O)[O-])cc2C1=O)Nc1nnc(C2CC2)s1,4.34
19,Cc1ccc(NC(=O)c2cc([N+](=O)[O-])ccc2NCc2cccnc2)cc1Cl,-5.31
20,CC(=O)N1CCc2cc(Br)cc(S(=O)(=O)NCCCN(C)Cc3ccccc3)c21,-2.14
21,CN1CCC(=NNC(=O)c2cn(-c3ccccc3)nc2-c2ccccc2)CC1,0.308
22,Cc1ccccc1-c1noc(C23CC4CC(CC(C4)C2)C3)n1,4.84
23,CCOC(=O)C1CCCN(C(=O)c2ccc(OC(C)=O)cc2)C1 (stereo unspecified),0.226
24,Cc1nnc(Sc2cc(NCCO)c([N+](=O)[O-])c3nonc23)s1,0.095

row,SMILES,"activity change, negative = inhibition [%]"
1,CC(C)CNC(=O)c1cnn2c(C(F)(F)F)cc(C(F)(F)F)nc12,-1.7
2,Nc1c(Br)cc(Br)c2c1[nH]c(=O)c1ccccc12,-9.35
3,CCOc1cc(N2CCOCC2)c(OCC)cc1NC(=O)c1cnccn1,-2.35
4,COc1cc(/C=N/n2c(C)nnc2C)cc(OC)c1OC,-1.56
5,O=C(c1ccccc1OCc1ccccc1Br)N1CCN(c2ncccn2)CC1,1.96
6,N#Cc1ccc(-c2ccco2)nc1SCc1ccccc1,-2.11
7,CSc1nnc(-c2ccco2)c(-c2ccco2)n1,-10.2
8,CCOC(=O)CC(NS(=O)(=O)c1ccc2[nH]cc(C(=O)O)c(=O)c2c1)c1ccc(OCC)c(OC)c1 (stereo unspecified),-7.85
9,O=C(/C=C/c1ccc(OCCCF)cc1)N1CCN(Cc2ccccc2)CC1,-3.48
10,CN1C(=O)C(=O)/C(=C(/O)c2ccccc2)C1c1ccccc1 (stereo unspecified),-2.62
11,CCn1c(SC(=O)NC2CCCCC2)nnc1-c1cccs1,6.57
12,Cc1cc(C)c(NC(=O)C2CC(=O)N(c3ccc4c(c3)OCCO4)C2)c(C)c1 (stereo unspecified),-2.35
13,Cc1cc(C)nc(N2CCC(C(=O)N(C)CCc3ccccc3)CC2)n1,-0.983
14,C/[N+]([O-])=C1\Cc2ccccc2C1=O,1.15
15,O=C(CN(C(=O)c1csnn1)c1cccc2ccccc12)NCc1ccccc1,1.06
16,Cc1cc(C(=O)COC(=O)c2n[nH]c3ccccc23)c(C)n1C,-2.21
17,O=C(NCCCn1ccnc1)C1CCN(S(=O)(=O)c2ccc(F)cc2)CC1,-3.94
18,CC(=O)Nc1ccc(S(=O)(=O)NCCSCc2ccc(Cl)cc2Cl)cc1,0.56
19,CC(C)NCC#CCOc1ccc(Cl)cc1,-11.6
20,COC(=O)c1ccc(-n2nnnc2SCC(=O)NCc2cccc(C(=O)O)c2)cc1,1.21
21,O=C(NCc1ccco1)c1scc2c1OCCO2,-1.63
22,CC(C)(C)NC(=O)C(c1ccco1)N(C(=O)Cn1nnc(-c2ccc(F)cc2)n1)c1ccccc1F (stereo unspecified),3.9
23,O=C(c1ccccc1)c1cc2ccccc2oc1=O,0.833
24,Cc1cc(=O)oc(C)c1C(=O)OCC(=O)c1ccccc1,1.53

row,SMILES,"activity change, negative = inhibition [%]"
1,COc1ccc(N2CCOCC2)c(NC(=O)c2ccc3c(c2)OCO3)c1,-3.97
2,CCC1Cc2c(nc(N)c3c(N)nc(N4CCOCC4)c(C#N)c23)O1 (stereo unspecified),-3.29
3,CCOc1cc2c(C#N)c(N3CCOCC3)nc(N)c2c(N)n1,-0.342
4,CC(C)n1c(NCc2nc3ccccc3n2C)nc2ccccc21,-0.542
5,CCc1ccc(N2C(=O)C3C(C2=O)N2CCCN2C3c2ccccc2)cc1 (stereo unspecified),3.23
6,COc1cc(/C=C2\C(=O)ON=C2c2ccccc2)cc(Cl)c1O,-10.3
7,O=C1C(=Cc2ccco2)CCC1=Cc1ccco1,-10.4
8,COc1ccc(CNC(=O)CCCN2C(=O)NC3(CCCC3)C2=O)cc1,4.98
9,COc1ccc(NC(=O)Cn2nnc(C(=O)NCCc3ccc(OC)c(OC)c3)c2N)cc1,-1.57
10,Cc1ccc(S(=O)(=O)N2CCCCC2CCNC(=O)C(=O)Nc2ccccc2F)cc1 (stereo unspecified),2.31
11,CC(=O)N(C)c1ccc(N=Nc2c(C)[nH]n(C(N)=S)c2=O)cc1,-3.77
12,COC(=O)[C@H](Cc1ccccc1)NC(=O)Nc1ccc(S(N)(=O)=O)cc1,-1.38
13,CCCCNC1=CC(=O)C(=O)c2ccccc21,-12.7
14,NS(=O)(=O)c1ccc(N/N=C/c2ccncc2)cc1,-3.56
15,O=C(CSc1nc(SCC(=O)NCc2ccccc2)n(-c2ccccc2)n1)NCc1ccccc1,-1.26
16,COc1ccc(C(=O)Nc2c3c(nn2-c2ccc(Cl)cc2)CS(=O)(=O)C3)cc1,-0.12
17,CC(=O)N1C2CCCCC2S[C@H]2CCCCC21 (stereo partly specified),1.03
18,O=C(NCc1ccco1)Nc1cccc([N+](=O)[O-])c1,-2.52
19,CCCCc1nc2cc(C(=O)N3CCC(O)CC3)ccc2o1,-1.24
20,O=C(NC(c1ccc(Cl)cc1)c1cc(Cl)c2cccnc2c1O)c1cccnc1 (stereo unspecified),-3.15
21,Cn1c(=O)c(-c2ccccc2)nc2ccccc21,10.3
22,CCCn1c(C)nc2c(c1=O)c1nc3ccccc3nc1n2-c1ccccc1,3.1
23,CC(=O)Nc1ccc(N(C(=O)CNC(=O)c2ccco2)C(C(=O)NCC2CCCO2)c2ccccc2)cc1 (stereo unspecified),0.85
